# Data from PubChem BioAssay (EPA / NIEHS).
# Records with an inconclusive call do not appear. The source made the active and inactive calls. How the source made its calls, unless noted: active means hit-call score of the fitted dose curve at least 0.9, where 1 is the maximum; inactive means score below 0.9.
# What was measured:
# [1] = CCTE_Mundy_HCI_Cortical_Synap_Neur_Matur_NeuriteCount: CCTE's Synaptogenesis and Neurite Maturation Assay in rat cortical cells for Neurite Count, Mundy Lab (AID 2284222);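 further: exposure from day 7 to day 12 in vitro with readout at day 12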
# How it was run: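 Chemical exposure runs DIV 7–12 in rat cortical cultures, glia suppressed by AraC at DIV 5; measurement is at DIV 12. Imaging-derived neurite counts are fitted against DMSO baseline.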
# [2] = CCTE_Mundy_HCI_Cortical_Synap_Neur_Matur_CellBodySpotCount: CCTE's Synaptogenesis and Neurite Maturation Assay in rat cortical cells for Cell Body Spot Count, Mundy Lab (AID 2284223)
# How it was run: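 High-content imaging counts synaptophysin puncta on neuronal cell bodies per neuron after MAP2/synaptophysin immunostaining. Rat primary cortical cells, glia arrested with AraC at DIV 5, were exposed DIV 7–12; signal decrease measured against DMSO.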
# [3] = CCTE_Mundy_HCI_hNP1_Pro_ResponderAvgInten: CCTE's Proliferation Assay in human neuroprogenitor cells, Mundy Lab (AID 2284224; active means hit-call score of the fitted dose curve at least 0.9, where 1 is the maximum)
# How it was run: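 Proliferation was scored as BrdU labelling intensity in human neural progenitors derived from WA09 embryonic cells, measured 26.25 hours after chemical dosing. Activity was fitted relative to DMSO.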
# [4] = CCTE_Mundy_HCI_Cortical_NOG_NeuronCount: CCTE's Neurite Outgrowth Assay in rat cortical cells for Neuron Count, Mundy Lab (AID 2284236; active means hit-call score of the fitted dose curve at least 0.9, where 1 is the maximum;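 further: neurons counted by imaging betaIII-tubulin and Hoechst stained cortical cells; cells exposed to compound for about 48 hours before fixation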)
# How it was run: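 Read-out: neuron number by high-content imaging of betaIII-tubulin (Alexa Fluor-488) and Hoechst-labelled rat primary cortical cells.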
# [5] = CCTE_Mundy_HCI_Cortical_NOG_BPCount: CCTE's Neurite Outgrowth Assay in rat cortical cells for Branch Point Count, Mundy Lab (AID 2284237);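 on AC50: branch points counted about two days after chemical exposure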
# How it was run: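 Measured 50.33 h after dosing, this morphology endpoint uses rat primary cortical cultures labelled for betaIII-tubulin. Branch points are quantified by high-content imaging, with DMSO as negative control and baseline.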
# [6] = CCTE_Mundy_HCI_hNP1_Casp3_7: CCTE's Caspase-Glo 3/7 Assay in human neuroprogenitor cells for Apoptosis, Mundy Lab (AID 2284240)
# How it was run: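 Apoptosis is scored by activated caspase-3/7 luminescence in WA09-derived neural progenitor cells, measured 26.5 h after chemical dosing. Values represent gain of signal relative to DMSO vehicle.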
# [7] = CCTE_Mundy_HCI_hNP1_CellTiter: CCTE's Cell Titer-Glo 2 Assay in human neuroprogenitor cells for Viability, Mundy Lab (AID 2284241; active means hit-call score of the fitted dose curve at least 0.9, where 1 is the maximum;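 on AC50: a hit is a drop in ATP luminescence versus DMSO meaning reduced viability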)
# How it was run: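 Human neural progenitor cells (hNP1, WA09-derived) were plated on poly-L-ornithine/laminin and grown 40 to 44 hours at 37 °C, 5% CO2 before chemical addition. Twenty-four hours later, ATP was measured by CellTiter-Glo luminescence; loss of signal versus DMSO indicates reduced viability.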
# [8] = BSK_BT_PBMCCytotoxicity: PBMC Cytotoxicity Assessment in the BioMAP Diversity Plus: BT Assay (AID 2284225); conditions: primary human B cells with PBMC;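 further: PBMC viability measured by Alamar Blue dye reduction fluorescence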
# How it was run: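 Primary human co-culture of B cells and PBMC, pre-dosed 1 h then activated with SEB and TSST-1. Cytotoxicity is taken from Alamar Blue dye reduction, added for 6 h at the end of a 90 h incubation.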
# [9] = read-out: Secreted IgG (sIgG), gene 3500; experiment: BSK_BT_sIgG: BioMAP Diversity Plus: BT Assay for Secreted IgG (sIgG) Biomarker Activity (AID 2284226); conditions: primary human B cells with PBMC
# How it was run: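 In this multiplexed co-culture system, ELISA quantifies sIgG 24 h post-treatment. Endpoint analysis uses positive fitting direction, DMSO negative control.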
# [10] = BSK_BT_Bcell_Proliferation: Viability Assessment in the BioMAP Diversity Plus: BT Assay for B cell Proliferation (AID 2284227); conditions: primary human B cells with PBMC
# How it was run: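 SRB-based protein staining (0.1% SRB after 10% TCA fixation, 560 nm) quantifies proliferation in human B cells co-cultured with PBMC, 72 h post-dosing, with signal gain scored relative to DMSO negative control.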
# [11] = read-out: Interleukin 6 (IL6), IL6 (gene 3569); experiment: BSK_BT_xIL6: BioMAP Diversity Plus: BT Assay for Interleukin 6 (IL6) Biomarker Activity (AID 2284228); conditions: primary human B cells with PBMC
# How it was run: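 Secreted IL-6 in the primary human B cell plus PBMC system, measured by Luminex at 24 h post-chemical, DMSO as baseline. Alamar Blue viability: 75,000 cells/well, chemical 1 h before SEB/TSST-1 (20 ng/mL each), 90 h, then 6 h dye.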
# [12] = read-out: Tumor necrosis factor (Homo sapiens) (UniProt P01375); experiment: BSK_BT_xTNFa: BioMAP Diversity Plus: BT Assay for Tumor necrosis factor alpha (TNF-alpha) Biomarker Activity (AID 2284230); conditions: primary human B cells with PBMC
# How it was run: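 Compounds were added to a B cell plus PBMC co-culture, and after 24 h secreted TNF-alpha was quantified with Luminex xMAP technology, with responses fitted upward from the DMSO control.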
# [13] = read-out: Vascular cell adhesion molecule 1 (VCAM1), VCAM1 (gene 7412); experiment: BSK_MyoF_VCAM1: BioMAP Diversity Plus: MyoF Assay for Vascular cell adhesion molecule 1 (VCAM1) Biomarker Activity (AID 2284231); conditions: primary human lung fibroblasts
# How it was run: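 ELISA readout of VCAM-1 on human lung fibroblast cultures 24 hours after dosing, analyzed for signal gain relative to DMSO. Overt cytotoxicity was checked by sulforhodamine B total-protein staining in parallel cultures.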
# [14] = read-out: Collagen III, COL3A1 (gene 1281); experiment: BSK_MyoF_CollagenIII: BioMAP Diversity Plus: MyoF Assay for Collagen III Biomarker Activity (AID 2284239); conditions: primary human lung fibroblasts
# How it was run: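 Collagen III biomarker quantified by ELISA in human lung fibroblast cultures 24 h after dosing. Activity fitted in the positive direction against DMSO as baseline.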
# [15] = UKN2_HCS_IMR90_cell_viability: Viability Assessment in the University of Konstanz (UKN) Leist Lab Neural Crest Cell Migration Assay in human induced IMR90 Pluripotent Stem Cells (UKN2) (AID 2284233);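 further: cells exposed to compound for 24 h after a 24 h migration phase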
# How it was run: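 After calcein-AM/Hoechst staining, viability is quantified by high-content fluorescence imaging, relative to DMSO, in iPSC (IMR90)-derived neural crest cells. Exposure lasts 24 h, starting after a 24 h migration period on PLO/laminin/fibronectin coating.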
# [16] = CCTE_Mundy_HCI_hN2_NOG_NeuriteLength: CCTE's Neurite Outgrowth Assay in human hN2 cells for Neurite Length, Mundy Lab (AID 2284220; active means hit-call score of the fitted dose curve at least 0.9, where 1 is the maximum)
# How it was run: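 Plate hNP1-derived neurons, then add chemical 2 h later as a 1/10 dilution. Stain with anti-βIII-tubulin then Alexa Fluor-488 secondary, and image automatically to measure neurite length.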
# [17] = CCTE_Mundy_HCI_hN2_NOG_NeuronCount: CCTE's Neurite Outgrowth Assay in human hN2 cells for Neuron Count, Mundy Lab (AID 2284221; active means hit-call score of the fitted dose curve at least 0.9, where 1 is the maximum)
# How it was run: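 Read-out is the number of betaIII-tubulin-positive neurons imaged by automated high-content analysis, with DMSO as negative control.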
# [18] = UKN4_HCS_LUHMES_cell_viability: Viability Assessment in the University of Konstanz (UKN) Leist Lab Neurite Outgrowth Assay in human LUHMES cells (UKN4) (AID 2284232)
# How it was run: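 Measured in replated, 2-day-differentiated LUHMES cells treated 24 h; stained 30 min with H-33342 and calcein-AM before high-content imaging.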
# [19] = TAMU_HCS_1.5hr_SingleDonor1434_Cytotoxicity: Cytotoxicity Assessment using High-content Screening (HCS) Fluorescent Imaging for the Texas A&M University (TAMU) 1.5-hr Human Induced Pluripotent Stem Cell (iPSC)-derived Cardiotoxicity Assay (AID 2284234; active means hit-call score of the fitted dose curve at least 0.9, where 1 is the maximum)
# How it was run: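 Nuclear counts from Hoechst 33342 imaging define cytotoxicity here, with EC10 (10% cell-count loss relative to DMSO) as point of departure. iPSC cardiomyocytes received 0.2-100 uM test chemical in 0.5% DMSO for 1.5 h at 37 C.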
# [20] = TAMU_PeakParms_SingleDonor1434_QT: Texas A&M University (TAMU) 1.5-hr Human Induced Pluripotent Stem Cell (iPSC)-derived Cardiomyocytes Calcium (Ca+2) Flux Assay for Cardiotoxicity: QT (decay-rise ratio) (AID 2284235; active means hit-call score of the fitted dose curve at least 0.9, where 1 is the maximum)
# How it was run: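 Decay/rise ratio of calcium-flux fluorescence scored after 90 min exposure (37C) of donor 1434 iPSC cardiomyocytes to 0.2–100 uM (0.5% DMSO). Beat-cessation and severe-notch points removed; POD is EC05, a 5% rise over DMSO.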
# Chain of Tumor necrosis factor (Homo sapiens) (P01375 whole entry, looked up): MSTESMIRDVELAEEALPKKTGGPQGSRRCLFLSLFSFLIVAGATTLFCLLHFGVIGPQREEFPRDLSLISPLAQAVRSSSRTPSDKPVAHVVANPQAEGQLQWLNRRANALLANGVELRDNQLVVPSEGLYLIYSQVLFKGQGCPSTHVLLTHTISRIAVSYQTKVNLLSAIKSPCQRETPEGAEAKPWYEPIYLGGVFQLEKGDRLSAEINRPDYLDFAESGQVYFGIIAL
structure (smiles),measurement,setting,value
CN(C)CCOC(C)(c1ccccc1)c1ccccn1 (configuration not stated),outcome,[1],inactive
same,outcome,[2],inactive
same,outcome,[3],inactive
same,outcome,[4],inactive
same,outcome,[5],inactive
same,outcome,[6],inactive
COCCc1ccc(OCC(O)CNC(C)C)cc1 (configuration not stated),outcome,[1],inactive
same,outcome,[2],inactive
same,outcome,[4],inactive
same,outcome,[5],inactive
same,outcome,[6],inactive
same,AC50,[7],2.98 µM (active)
c1ccc(CCc2ccccc2)cc1,outcome,[8],inactive
same,outcome,[9],inactive
same,outcome,[10],inactive
same,outcome,[11],inactive
same,outcome,[12],inactive
same,AC50,[13],31 µM (active)
same,AC50,[14],26.9 µM (active)
CCCCN(CCCC)C(=O)N(CCCC)CCCC,AC50,[8],32.8 µM (active)
same,AC50,[9],14.6 µM (active)
same,AC50,[10],31.4 µM (active)
same,AC50,[11],29 µM (active)
same,AC50,[12],30.3 µM (active)
same,AC50,[13],10.5 µM (active)
same,AC50,[14],8.12 µM (active)
CSCCC=O,outcome,[8],inactive
same,outcome,[9],inactive
same,outcome,[10],inactive
same,outcome,[11],inactive
same,outcome,[12],inactive
same,outcome,[13],inactive
same,outcome,[14],inactive
COc1ccc(OC)c(N=Nc2c(O)ccc3ccccc23)c1,outcome,[8],inactive
same,AC50,[9],9.86 µM (active)
same,outcome,[10],inactive
same,outcome,[11],inactive
same,outcome,[12],inactive
same,AC50,[13],9.05 µM (active)
same,AC50,[14],10.4 µM (active)
CC(=O)C1(C)CC2=C(CCCC2(C)C)CC1C (configuration not stated),AC50,[8],31.9 µM (active)
same,AC50,[9],28.8 µM (active)
same,AC50,[10],34.7 µM (active)
same,AC50,[11],28.5 µM (active)
same,AC50,[12],30.3 µM (active)
same,AC50,[13],12.1 µM (active)
same,AC50,[14],26 µM (active)
CC=Cc1ccc(OCC)c(O)c1,outcome,[8],inactive
same,AC50,[9],12.9 µM (active)
same,outcome,[10],inactive
same,outcome,[11],inactive
same,outcome,[12],inactive
same,outcome,[13],inactive
same,outcome,[14],inactive
C=C(C)[C@H]1CC=C(C)C(=O)C1,outcome,[8],inactive
same,outcome,[9],inactive
same,outcome,[10],inactive
same,outcome,[11],inactive
same,outcome,[12],inactive
same,outcome,[13],inactive
same,outcome,[14],inactive
CS(=O)(=O)c1ccc(C2=C(c3ccccc3)C(=O)OC2)cc1,outcome,[8],inactive
same,outcome,[9],inactive
same,outcome,[10],inactive
same,outcome,[11],inactive
same,outcome,[12],inactive
same,outcome,[13],inactive
same,outcome,[14],inactive
COCCOCCOCCO,outcome,[1],inactive
same,outcome,[2],inactive
same,outcome,[3],inactive
same,outcome,[15],inactive
same,outcome,[4],inactive
same,outcome,[5],inactive
same,outcome,[6],inactive
same,outcome,[7],inactive
Clc1cc(Cl)c(-c2c(Cl)c(Cl)cc(Cl)c2Cl)cc1Cl,outcome,[8],inactive
same,outcome,[9],inactive
same,outcome,[10],inactive
same,outcome,[11],inactive
same,outcome,[12],inactive
same,AC50,[13],2.76 µM (active)
same,AC50,[14],12.4 µM (active)
O=C1c2ccccc2C(=O)c2c(O)ccc(O)c21,AC50,[8],11 µM (active)
same,AC50,[9],0.36 µM (active)
same,AC50,[10],11.8 µM (active)
same,AC50,[11],0.0172 µM (active)
same,AC50,[12],11 µM (active)
same,outcome,[13],inactive
same,outcome,[14],inactive
CCCCOC(=O)CCCCCCCC(=O)OCCCC,outcome,[8],inactive
same,outcome,[9],inactive
same,outcome,[10],inactive
same,outcome,[11],inactive
same,outcome,[12],inactive
same,outcome,[13],inactive
same,outcome,[14],inactive
C=C(C)C(=O)OCCOCCOCCOCCOC(=O)C(=C)C,outcome,[8],inactive
same,AC50,[9],20 µM (active)
same,outcome,[10],inactive
same,outcome,[11],inactive
same,outcome,[12],inactive
same,outcome,[13],inactive
same,outcome,[14],inactive
O=C1OC[C@H](Cc2cccc(O)c2)[C@H]1Cc1cccc(O)c1,outcome,[8],inactive
same,outcome,[9],inactive
same,outcome,[10],inactive
same,outcome,[11],inactive
same,outcome,[12],inactive
same,outcome,[13],inactive
same,outcome,[14],inactive
Oc1c(Cl)cc(Cl)c(Cl)c1Cc1c(O)c(Cl)cc(Cl)c1Cl,AC50,[16],1.38 µM (active)
same,AC50,[17],1.4 µM (active)
same,outcome,[1],inactive
same,AC50,[2],9.92 µM (active)
same,outcome,[3],inactive
same,AC50,[8],20 µM (active)
same,AC50,[9],0.993 µM (active)
same,AC50,[10],12.6 µM (active)
same,outcome,[11],inactive
same,AC50,[12],15.2 µM (active)
same,AC50,[13],0.555 µM (active)
same,AC50,[18],18.3 µM (active)
same,AC50,[15],3.18 µM (active)
same,AC50,[19],14.9 µM (active)
same,outcome,[20],inactive
same,AC50,[4],50 µM (active)
same,AC50,[5],10.4 µM (active)
same,AC50,[14],6.62 µM (active)
same,AC50,[6],27 µM (active)
same,AC50,[7],21.2 µM (active)
C=C(C)C(=O)OCCOCCOCCOC(=O)C(=C)C,outcome,[8],inactive
same,outcome,[9],inactive
same,outcome,[10],inactive
same,outcome,[11],inactive
same,outcome,[12],inactive
same,outcome,[13],inactive
same,outcome,[14],inactive
CC(C)(N=C=O)c1cccc(C(C)(C)N=C=O)c1,outcome,[8],inactive
same,outcome,[9],inactive
same,outcome,[10],inactive
same,outcome,[11],inactive
same,outcome,[12],inactive
same,outcome,[13],inactive
same,outcome,[14],inactive
COc1ccc(CCN2CCC(Nc3nc4ccccc4n3Cc3ccc(F)cc3)CC2)cc1,AC50,[8],7.27 µM (active)
same,AC50,[9],3.17 µM (active)
same,AC50,[10],5.84 µM (active)
same,AC50,[11],3.52 µM (active)
same,AC50,[12],7.19 µM (active)
same,AC50,[13],5 µM (active)
same,AC50,[14],6.52 µM (active)
